In PubChem BioAssay (NCI):
About 83,000 compounds went through this panel and 20% of them were active in at least one assay; those are over-represented in the sample as a whole.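 Values shown are percent growth following 48 h exposure of cells in 96-well plates to a single concentration of compound; below 10 was considered active.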 The source made the active and inactive calls.

Each compound was assayed on HL-60(TB) leukemia (assay: NCI-60 one-dose screen, 48 h (100 = growth as untreated, 0 = no growth, -100 = all killed)). Settings: 10 µM unless noted.

Row | Compound | growth
1 | Clc1ccc(I)c2ccccc12 | 98.1% (inactive)
2 | Cc1ccc2[nH]c(=O)c3c(c2c1)Oc1ncn2nc(-c4ccco4)nc2c1C3c1ccc(Cl)cc1 (stereo not given) | 96.8% (inactive)
3 | Cc1nc(-c2ccccc2)cc2c(O)c(C(=O)N/N=C/Cc3ccccc3)[nH]c(=O)c12 | 76.8% (inactive)
4 | CC(C)C(C)C(N)C(=O)O (stereo not given) | 97.9% (inactive)
5 | Cc1cc(=O)[nH]c(=O)n1Cc1cn(-c2c3ccccc3nc3ccccc23)nn1 | 16.3% (inactive)
6 | Cc1ccc(-[n+]2c3cc(N)c(C)cc3nc3cc(C)c(Nc4ccccc4)cc32)cc1 | -20.6% (active)
7 | c1ccc(Cn2cc(-c3nc4ccccc4s3)c3cccnc32)cc1 | 115% (inactive)
8 | CCCCNC(=O)NS(=O)(=O)c1ccc(N2N=C(c3ccc(C)cc3C)CC2c2ccc(N(C)C)cc2)cc1 (stereo not given) | 14.4% (inactive)
9 | C#Cc1ccc(-n2c(/C=C/c3ccc4ccccc4c3)nc3ncccc3c2=O)cc1 | -2.99% (active)
10 | CCCCCCCCCCOC(c1ccccc1)c1ccccc1 | 81.4% (inactive)
11 | COc1cccc(-c2nn(-c3ccccc3)cc2-c2ccnc(NCCCN)c2)c1 | 39.6% (inactive)
12 | Cc1ccc(C2=NN(c3ccc(S(N)(=O)=O)cc3)C(c3cn(-c4ccccc4)nc3-c3ccccc3)C2)cc1 (stereo not given) | 16.5% (inactive)
13 | O=Nc1ccc(O)c2ccccc12 | -3.12% (active)
14 | COc1cc(-c2ccc(-c3ccc(C(=N)N)s3)s2)cc(OC)c1OC | -56.6% (active)
15 | Nc1cccc2c1CN(C1CCC(=O)NC1=O)C2=O (stereo not given) | 105% (inactive)
16 | CCN1CCN(C(=O)[C@]23CC[C@@H](C)[C@H](C)[C@@H]2C2=CC[C@@H]4[C@@]5(C)CCC(=O)C(C)(C)[C@@H]5CC[C@@]4(C)[C@]2(C)CC3)CC1 | -44.6% (active)
17 | CCCCCCCCN(CCCCCCCC)CC(O)c1cc(Cl)ccc1OC (stereo not given) | 73.4% (inactive)
18 | CCc1ccc(C2=C(O)C(=O)C(c3ccc(CC)cc3)=C(O)C2=O)cc1 | -57.6% (active)
19 | CCOC(=O)C(Cc1cc(I)c(O)c(I)c1)NC(=O)c1ccccc1 (stereo not given) | 90.2% (inactive)
20 | Fc1ccc2c(-c3cncn3CCc3ccccc3)c[nH]c2c1 | 85.8% (inactive)

Row | Compound | growth
21 | CCN(C(=O)c1cc2ccccc2[nH]1)[C@H]1CCC[C@@H](NCc2ccc(OC)cc2)C1 | 117% (inactive)
22 | CCCCNC(=O)c1ccc(OCC)cc1 | 99.5% (inactive)
23 | O=C(O)c1ccc(-n2cc(CNc3ccc(C(F)(F)F)cc3)c(-c3ccccc3)n2)cc1 | 89.2% (inactive)
24 | CC1(C)OC2C(COC(c3ccccc3)(c3ccccc3)c3ccccc3)OC(c3c[nH]c4c(N)ncnc34)C2O1 (stereo not given) | -34.4% (active)
25 | O=C(CI)Nc1ccc(O)c2ccccc12 | -11.9% (active)
26 | COc1ccc(-c2csc(NC(=O)c3cc(O)c(O)c(O)c3)n2)cc1 | 62.4% (inactive)
27 | C(=C\c1cn(-c2ccccc2)nc1-c1ccccc1)/c1nnc(-c2c[nH]c3ccccc23)o1 | 98.1% (inactive)
28 | CCCCn1c(=O)c2c(nc(NCCc3ccc(O)c(O)c3)n2CCC)n(CCCC)c1=O | 60.3% (inactive)
29 | ClC1=C(Cl)C(=C2C(Cl)=C(Cl)C(Cl)=C2Cl)C(Cl)=C1Cl | 77.7% (inactive)
30 | COc1ccc(-c2cc(-c3nnc(SCC(=O)Nc4ccc(C(C)=O)cc4)o3)c3ccccc3n2)cc1 | 69% (inactive)
31 | CN(C)c1ccc([C@@H](C(=O)Nc2cccc([N+](=O)[O-])c2)N(C(=O)c2cc3ccccc3[nH]2)c2cccc([N+](=O)[O-])c2)cc1 | 97.8% (inactive)
32 | COc1ccc(C2CC(c3cccs3)=NN2c2ccc(S(=O)(=O)NC(=O)NCc3cccc(OC)c3)cc2)cc1 (stereo not given) | 103% (inactive)
33 | COc1cc(/C=C2\C(=O)Nc3ccc(Br)cc32)cc(OC)c1OC | 73.5% (inactive)
34 | O=C(NCc1ccccc1)C1CN(c2ccc(Cl)cc2)N(c2ccc(Cl)cc2)C1=O (stereo not given) | 81.7% (inactive)
35 | CC(C)c1nc2ccccc2n1CC(=O)N/N=C/c1cccc(O)c1 | 86.5% (inactive)
36 | COc1cc([C@@H]2NC(=O)NC(C)=C2C(=O)Nc2nc(-c3ccc(Cl)cc3)cs2)ccc1O | 100% (inactive)
37 | COc1ccccc1CNCCCN1C(=O)c2ccc3c4c(ccc(c24)C1=O)C(=O)N(CCCNCCNCCCN)C3=O | 0.848% (active)
38 | COC(=O)C(N)CSC(c1ccccc1)(c1ccccc1)c1ccccc1 (stereo not given) | -28.7% (active)
39 | COc1cc(OC)cc(C2C3=C(COC3=O)Nc3cc(OC)ccc32)c1 (stereo not given) | 1.71% (active)
40 | Cc1c(O)cc(-c2cnc(Nc3ccccc3)s2)c(O)c1C | 101% (inactive)
